# Some of the results follow. A number with no mark means an inactive call. Activity calls are given as the source filed them.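 How the source made its calls: active means inhibition of at least 50%; inactive means the rest.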
# Target: Single-stranded DNA-binding protein (Escherichia coli (strain K12)) (UniProt P0AGE0)
# Assay: E. coli SSB-DNA binding inhibitors, counter-screen for HCV NS3 helicase inhibitor project, biochemical, fluorescence polarization, selected ChemBridge compounds (AID 720486);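 further: displacers lower Cy5 polarization so higher inhibition means more SSB displaced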
# Details: E. coli SSB binding Cy5-dT15, fluorescence polarization; at 100 µM; active compounds read high
# Sequence of Single-stranded DNA-binding protein (Escherichia coli (strain K12)) (P0AGE0 whole entry, looked up): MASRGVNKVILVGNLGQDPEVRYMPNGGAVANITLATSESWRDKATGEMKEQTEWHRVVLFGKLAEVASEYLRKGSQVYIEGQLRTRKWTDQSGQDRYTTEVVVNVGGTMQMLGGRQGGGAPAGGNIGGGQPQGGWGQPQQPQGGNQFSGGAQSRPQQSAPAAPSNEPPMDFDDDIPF
row,Compound,inhibition
1,N#Cc1c(N)nc2sc(C(=O)Nc3ccccc3)c(N)c2c1-c1ccco1,16.3%
2,CCN(CC)c1ccc(C=C2C(=O)N(C)C(=O)N(C)C2=O)c(O)c1,30.8%
3,Cc1ccc(C(=O)C[n+]2cc(-c3ccccc3)n3c2CCCCC3)cc1,5.34%
4,COc1ccc(N2C(=O)C=CC2=O)c([N+](=O)[O-])c1,-5.58%
5,CCN(CC)c1ccc(NC(=O)/C(=C\c2ccccc2)NC(C)=O)cc1,55.1% (active)
6,O=c1c2c(nc3cc(-c4cccc(F)c4)[nH]n13)CCS2,84.2% (active)
7,COc1ccc(C(=O)Oc2ccc3oc(=O)cc(C)c3c2)cc1OC,12.6%
8,CCOc1ccc(C=C2C(=O)NC(=O)NC2=O)cc1Cl,19.9%
9,CC(C)(C)N1C(=O)NC(=O)C(=Cc2cccs2)C1=O,11.4%
10,Cc1ccc(C(=O)NCCNc2ccc([N+](=O)[O-])cc2)cc1,34.5%
11,C=CCN1C(=O)/C(=C\c2cc(OC)c(O)c([N+](=O)[O-])c2)C(=O)NC1=S,98.8% (active)
12,COc1cc(/C(O)=C(\C#N)c2nc3ccccc3n2C)cc(OC)c1OC,10.2%
13,O=C1NC(=O)C(=Cc2cc([N+](=O)[O-])cc(Br)c2O)C(=O)N1,51.5% (active)
14,O=C(NC(=S)Nc1ccc(-c2nc3cc(Cl)ccc3o2)cc1)c1ccco1,19.9%
15,COc1cc(C=C2C(=O)NC(=O)NC2=O)ccc1OCCOc1ccc([N+](=O)[O-])cc1,19.9%

# Reference: PubChem BioAssay AID720486 (Milwaukee Institute for Drug Discovery, 2013)
